Experimental data as given in PubChem BioAssay AID1851 (National Center for Advancing Translational Sciences (NCATS), 2009).
Where “and” joins values, the source holds several entries; their conditions need not be identical. Equal entries are not always repeated. Hit rate of the full screen: of about 16,000 compounds, about 5,100 (32%) were called active. Another 25% or so got no clear call; they are omitted. The call rests on the fitted dose curve; in most records, active means well fitted curve in the direction sought with a large enough effect; inconclusive means small, poorly fitted or top-dose-only effect, or effect the other way; inactive means no such curve, though single readings can be large or run the other way. The list shows a part of the results.

Molecular target: Cytochrome P450 3A4 (Homo sapiens) (UniProt P08684)
Sequence (P08684 whole entry, looked up): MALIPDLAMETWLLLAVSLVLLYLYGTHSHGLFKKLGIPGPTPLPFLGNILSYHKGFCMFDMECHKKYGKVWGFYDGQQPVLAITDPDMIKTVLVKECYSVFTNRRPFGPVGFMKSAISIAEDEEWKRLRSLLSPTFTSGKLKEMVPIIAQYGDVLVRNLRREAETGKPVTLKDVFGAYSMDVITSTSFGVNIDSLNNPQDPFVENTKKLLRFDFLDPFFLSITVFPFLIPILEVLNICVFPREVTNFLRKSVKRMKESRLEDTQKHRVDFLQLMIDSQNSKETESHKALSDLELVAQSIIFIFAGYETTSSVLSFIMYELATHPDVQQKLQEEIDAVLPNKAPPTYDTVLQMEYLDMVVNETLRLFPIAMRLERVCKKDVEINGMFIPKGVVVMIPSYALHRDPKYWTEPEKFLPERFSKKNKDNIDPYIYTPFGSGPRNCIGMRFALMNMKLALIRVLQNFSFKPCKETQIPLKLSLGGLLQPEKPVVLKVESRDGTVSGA
Assay: Cytochrome panel assay with activity outcomes
Conditions: recombinant CYP, pro-luciferin dealkylation, luminescence, p450-cyp3a4; series mostly up to 57.1 µM
On the % scale 0 is the no-effect control and ±100 the full control effect.

activity, negative = inhibition, inactive:
CCS(=O)(=O)N1CCC(C(=O)NCc2ccccc2OC)CC1 4.92% [at 11.4 µM], O=C1CN=C(Nc2ccccc2)N1Cc1cccs1 -6.15% [at 2.29 µM], CC12CC[C@@H]3c4ccc(OP(=O)(O)O)cc4CCC3C1CCC2=O (stereo not given in full) 5.91% [at 11.4 µM], CN(C)CCOC(=O)c1ccc(N)cc1 -4.56% [at 11.4 µM], CC(C)On1c(SC(C)C)nc2ccccc2c1=O 22.8% [at 11.4 µM], COc1ccccc1NC(=S)NC(=O)c1ccc(-c2ccc(Cl)cc2)o1 -7.71% [at 2.29 µM], CCCc1ccc(Oc2cc(C)nc(N3CCOCC3)n2)cc1 28.4% [at 0.457 µM], CCn1ncc(C(=O)Nc2cc(C)on2)c1C 6.4% [at 2.29 µM], Cc1cc2c(nc1C)CCCCN2C[C@H](O)CN1CCCc2nc(-c3ccc(Br)cc3)ccc21 -29.7% [at 11.4 µM], COc1ccc2c3c([nH]c2c1)[C@H]1C[C@@H]2[C@@H](C[C@@H](O)[C@H](OC)[C@H]2C(=O)O)CN1CC3 -4.43% [at 11.4 µM], Oc1c(C(O)(c2ccccc2)c2ccc3ccccc3c2O)ccc2ccccc12 -13.3% [at 11.4 µM]

AC50, active:
Cc1cccc(CNc2cc(-c3ccccc3Cl)ncn2)c1 15.8 µM, O=C(CCCC(=O)OCC(=O)c1ccc(Cl)cc1Cl)Nc1cc(C(F)(F)F)ccc1Cl 22.4 µM, O=S(=O)(c1cccc2c(Cl)cccc12)N1CCCNCC1 5.01 µM and 3.98 µM, CN1CCN(c2ncc3nc(-c4cccs4)c(=O)n(Cc4cccs4)c3n2)CC1 10 µM, c1ccc(C[C@@H](Nc2cccnc2)c2ccccc2)cc1 3.16 µM, CNc1ncncc1-c1ccc(C(=O)N(C)C)cc1 5.01 µM, COC(=O)[C@@]1(Cc2ccc(F)cc2)[C@H]2c3cc(C(=O)N(C)C)n(Cc4c(CO)[nH]cc(C)c4=O)c3C[C@H]2CN1C(=O)c1ccccc1 1.58 µM, Fc1cc(Br)ccc1NC(=S)NCCc1ccccc1 15.8 µM, COC(=O)c1ccc(NC(=S)N2CCN(Cc3cccc(C)c3)CC2)cc1 12.6 µM, Clc1ccccc1-c1nc(NCc2cccs2)c2ccccc2n1 6.31 µM, Cc1ccc(C(C(=O)NC2CCCCC2)N(CC2CCCO2)C(=O)CNC(=O)c2cccs2)cc1 (stereo not given) 4.47 µM, COC(=O)NCC(c1cccnc1)N1CCN(c2ccccc2OC)CC1 (stereo not given) 12.6 µM, CC(=O)Nc1ccc(Nc2ncc([N+](=O)[O-])c(Nc3ccc(NC(C)=O)cc3)n2)cc1 6.31 µM, COc1cccc(NC(=O)CSc2nc3ccccc3cc2Cc2ccccc2)c1 3.55 µM, c1ccc2c(-c3c[nH]c4ccccc34)c3ccccc3nc2c1 8.91 µM, Fc1ccc(COc2ccc(Br)cc2CNCc2ccncc2)cc1 0.562 µM, CC(C)(C)N1C(=O)[C@H]2[C@H]3[C@H](O)[C@H](O)C/C(=N/OC[C@@H](O)COCc4ccco4)[C@@H]3CC[C@@H]2C1=O 5.01 µM, Nc1nc(NCCc2ccc(O)cc2)nc2nc(-c3ccco3)nn12 15.8 µM, COC(=O)C1=C(N)N(c2ccccc2C(F)(F)F)C2=C(C(=O)CCC2)C1c1ccc2c(c1)OCO2 (stereo not given) 0.316 µM, Cc1cc(Cl)ccc1Oc1ncc(-c2ccc(Cl)cc2)cn1 7.08 µM, CCNc1ncc2nc(-c3cc(F)cc(F)c3)c(=O)n(-c3ccc(OC)cc3)c2n1 10 µM, C=CCn1c(=O)c2c(nc(Br)n2Cc2ccccc2Cl)n(C)c1=O 0.794 µM, COc1ccc(NC(=O)N2CC[C@@]3(CCCN(C(=O)c4ccc(OC)cc4)C3)C2)cc1 15.8 µM, Cc1cnc(CNc2ncnc3ccc(-c4cccc(NS(C)(=O)=O)c4)cc23)cn1 12.6 µM, COc1ccccc1-c1ccc2ncnc(N3CCOCC3)c2c1 6.31 µM, COc1cc(/C=N/NC(=O)c2cccnc2)ccc1OC(=O)c1ccc2c(c1)OCO2 1.26 µM, Cc1csc(NC(=O)Cc2c[nH]c3ccccc23)n1 35.5 µM, CC(C)C(C(=O)NCC1CCCO1)N(Cc1ccco1)C(=O)CNS(=O)(=O)c1ccc(F)cc1 (stereo not given) 5.01 µM, CN(C)c1nc(NCc2ccccc2)nc(N/N=C/c2ccc(Cl)cc2Cl)n1 2.24 µM, COc1ccc(/C=N/n2c(-c3cccs3)n[nH]c2=S)cc1 8.91 µM, Cc1c(C)n(C)c2ccc(C(=O)Nc3cccc4ccccc34)cc12 14.1 µM

AC50, inactive:
C=CC(=O)NC(NC(=O)C=C)c1ccc(Br)cc1, CC(C)c1ccc(C2C(C#N)=C(N)N3C(=C2C#N)Sc2ccccc23)cc1 (stereo not given), NC1=NC(=O)/C(=C/c2cccs2)S1, CC[C@H](NC(C)C)[C@H](O)c1ccc(O)c2[nH]c(=O)ccc12, NC(=O)C1(N2CCCCC2)CCN(C(=O)c2ccc(-n3cnnn3)cc2)CC1, Cc1cc(C)n(-c2ccc(Cl)c(C(=O)O)n2)n1, O=C(O)CCCCCNC(=O)c1ccccc1Br, COc1ccc(OC)c(N(CC(=O)N2CCc3ccccc3C2)S(C)(=O)=O)c1, O[C@H](CN1CCN(c2cccc(Cl)c2)CC1)C(c1ccccc1)c1ccccc1, C[C@@H]1c2cccc(O)c2C(O)=C2C(=O)[C@@]3(O)C(O)=C(C(N)=O)C(=O)[C@@H](N(C)C)[C@@H]3[C@@H](O)[C@@H]21, CCCN[C@@H](C)C(=O)Nc1ccccc1C, CN(Cc1ccco1)c1cc(-c2ccccc2Cl)ncn1, CCCCCCCCOC1OC(CO)C(O)C(O)C1NC(C)=O (stereo not given), COC(=O)CC1C(=O)NCCN1C(=O)Nc1ccc(Cl)cc1 (stereo not given), COc1c(N2CCN(C(=S)Nc3ccc(F)cc3)C(C)C2)c(F)cc2c(=O)c(C(=O)O)cn(C3CC3)c12 (stereo not given), Cn1c(=O)n(C)c2cc(S(=O)(=O)O)ccc21, COc1ccc(C(=O)N2CCC3(CC2)CN(C(=O)Nc2ccccc2)C3)cc1, Nc1c2c(nc3ccccc13)CCCC2, CC(=O)c1cc2ccccc2oc1=O, CC(=O)Nc1ccc(C#Cc2ccc(NC(C)=O)cc2)cc1, Cc1cc(-c2ccc(Cl)cc2)oc(=O)c1NC(=O)c1ccccc1, CCCCN(C)Cc1c(C)[nH]c2ccc(Cl)cc2c1=O, O=C1C=C(NCCN2CCOCC2)CC(c2ccccc2)C1 (stereo not given)
